The structures appear in SMILES notation. For part of these data: Measured potencies and affinities stand elsewhere. Calls of active or inactive are those of the source. Unless noted, cut-off not given; nearly all actives show IC50 up to about 0.98 µM.

System in the first assay: not listed separately
The experiment in a line: inhibition of 3D7 malaria parasite growth – strain 3D7 (AID 2306; call rule not given here;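 further: 0% = DMSO wells and 100% = chloroquine plus artemisinin control wells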). The following applies: P. falciparum 3D7 erythrocytic growth, LDH absorbance, 72 h; at 2 µM; hits give high values.
In the case of `c1ccc(CN2CCC(Nc3ccc(-c4cn[nH]c4-c4ccccn4)nc3)CC2)cc1`, the growth inhibition is 97% (active).

Consider `CN1CCN(c2cc3c(cc2Cl)CCN3C(=O)Cc2ccc(NC(=O)Nc3cccc4ccccc34)cc2)CC1`, for which the growth inhibition was 92% (active).

For the compound `O=C(CCC1CCCCC1=O)c1ccccc1` (stereo not drawn), the growth inhibition was 91% (active).

In the case of `CCOc1c(C)cc(C(F)(F)F)cc1CNCCCNc1cc(=O)c2ccccc2[nH]1`, the growth inhibition is 97% (active).

As for `CCc1cn2c3c(cc(C(=O)N[C@@H](Cc4ccccc4)[C@H](O)CNC4CCCC4)cc13)N(C)S(=O)(=O)CC2`, the growth inhibition was 100% (active).

For `COc1ccc(NC(=O)[C@H](CC(C)C)Nc2cc(C)nc(NCCc3ccc(F)cc3)n2)cc1`, the growth inhibition is 100% (active).

In the case of `CN(C)CCN(C)Cc1ccc(-c2ccc(NC(=O)c3ccc(Cl)cc3)cc2)cc1`, the growth inhibition is 91% (active).

`Cc1cc(-c2cc3nc4c(c(=O)n3[nH]2)CCCC4)c(C)o1`: the growth inhibition was 94% (active).

With `CC(C)NCC(=O)Nc1cccc(C(=O)Nc2cccc(C(F)(F)F)c2)c1`, the growth inhibition is 97% (active).

With `Cn1c(NC(=O)C2CCC(CNC(=O)c3ccc(O)c(-c4ccc(Cl)c(Cl)c4)c3)CC2)nc2ccccc21` (stereo not drawn), the growth inhibition is 99% (active).

Consider `O=C(Nc1ccc(OC2CCN(Cc3ccsc3)C2)c(Cl)c1)c1ccco1` (stereo not drawn), for which the growth inhibition was 93% (active).

Consider `O=c1[nH]c2c(c(O)c1[N+](=O)[O-])CCC2`, for which the growth inhibition was 97% (active).

As for `COc1cc(OC)c2c(C)cc(NCCCn3ccnc3)nc2c1`, the growth inhibition is 102% (active).

As for `CN1CCCN(Cc2cccc(-c3cccc(NC(=O)c4cccc(C#N)c4)c3)c2)CC1`, the growth inhibition is 95% (active).

For `O=C(NCCSCc1c(F)cccc1Cl)c1cnc2c(c1)nc(-c1cnc(-c3ccccc3)[nH]1)n2CCc1cnc[nH]1`, the growth inhibition is 93% (active).

`O=C(Nc1ccc(Cl)cc1)Nc1ccc(-c2csc(-c3nc4ccccc4[nH]3)c2)cc1`: the growth inhibition is 90% (active).

On to `CCOC(=O)C(C(C)=O)C(c1ccccc1)C(C(C)=O)C(=O)OCC` (stereo not drawn), for which the growth inhibition was 95% (active).

On to `CN(C)CCCn1c(C(=O)OC(c2ccccc2)c2ccccc2)cc2cc(OCc3ccccc3)ccc21`, for which the growth inhibition was 82% (active).

For the compound `Cc1noc(C)c1-c1cccc(CNCc2cccc(-c3cccc(-c4nc5ccc(F)cc5[nH]4)c3)c2)c1`, the growth inhibition is 103% (active).

On to `CCOc1cc(C(=O)NCCc2ccc(Cl)c(Cl)c2)ccc1-c1nc2ccc(Cl)cc2[nH]1`, for which the growth inhibition was 100% (active).

Regarding `c1cc(CNCCc2ccncc2)cc(-c2csc(-c3nc4ccccc4[nH]3)c2)c1`, the growth inhibition was 100% (active).

As for `CN(C)c1ccc(-c2csc(C(=O)NCC3CCN(Cc4cccc(C(F)(F)F)c4)C3)c2)cc1` (stereo not drawn), the growth inhibition is 97% (active).

In the case of `CC(C)c1ccc(CN2CCC(NC(=O)c3ccc(-c4cccc(F)c4)s3)CC2)cc1`, the growth inhibition was 83% (active).

`O=C(Cn1c(SCc2cccc(F)c2F)cc(=O)c2ccccc21)N(CCc1cnc[nH]1)Cc1ccc(-c2ccc(C(F)(F)F)cc2)cc1`: the growth inhibition is 101% (active).

Take `CCOC(=O)c1c(CCc2ccc(C(F)(F)F)cc2)nc2c(c1-c1ccc(C(=O)N[C@@H](C)c3ccncc3)cc1)C(=O)N1CCC[C@@H]21`: the growth inhibition is 85% (active).

On to `CCCCCn1c(Sc2ccc(C#N)c([N+](=O)[O-])c2)nnc1-c1ccc(OC)cc1`, for which the growth inhibition was 88% (active).

For the compound `c1cc(C2=N[C@H]3CCCC[C@@H]3N2)ccc1OCCCOc1ccc(C2=N[C@@H]3CCCC[C@H]3N2)cc1`, the growth inhibition is 99% (active).

In the case of `O=C(/C=C/c1ccc(Cl)cc1)NCCCCCN1CCN(C(=O)Nc2ccc(Cl)c(C(F)(F)F)c2)CC1`, the growth inhibition is 94% (active).

Turning to `COC(=O)c1cccc(NC(=O)NC2CCN(c3ccnc(Nc4ccc(OC)cc4)n3)C2)c1` (stereo not drawn), the growth inhibition was 99% (active).

On to `O=C(NC1CCN(Cc2cccc(C(F)(F)F)c2)CC1)c1ccc(-c2cccc(Cl)c2)s1`, for which the growth inhibition is 89% (active).

For `CN(C)CCNCc1ccc(-c2cccc(-c3nc4ccccc4[nH]3)c2)cc1`, the growth inhibition is 101% (active).

With `Cc1cc(NN=Cc2ccccn2)c2cc(F)ccc2n1`, the growth inhibition was 100% (active).

`O=C(/C=C/c1ccc(Cl)c(Cl)c1)NCCCCCN1CC[C@H](NC(=O)Nc2ccc(Oc3ccccc3)cc2)C1`: the growth inhibition was 100% (active).

As to `CC1(C)CCC(C)(C)c2c1ccc(C1CCN(CCCCNC(=O)c3ccc(-c4ccc(Cl)cc4)cc3)CC1)c2O`, the growth inhibition is 102% (active).

As for `COc1ccc(CCNC(=O)c2cnc3c(c2)nc(-c2cnc(-c4ccccc4)[nH]2)n3CCc2cnc[nH]2)cc1`, the growth inhibition is 96% (active).

Take `COc1cc(C)nc2ccc(NC(=O)c3cc(C(F)(F)F)cc(C(F)(F)F)c3)cc12`: the growth inhibition is 101% (active).

Consider `CCCc1cc(C)ccc1OCCCON1C(NC(=O)OCC)=NC(NC(=O)OCC)=NC1(C)C`, for which the growth inhibition was 95% (active).

Regarding `O=C(c1ccc(F)c(F)c1)N1CCOC(CCN2CCC(c3ccccc3)CC2)(c2ccc(Cl)c(Cl)c2)C1` (stereo not drawn), the growth inhibition is 89% (active).

Take `CC(=O)N(C)/N=C/[C@H](CCc1ccccc1)NC(=O)[C@H](CC(C)C)NC(=O)c1cccc(OCCN2CCOCC2)c1`: the growth inhibition is 89% (active).

The target of a further assay is Calcium-dependent protein kinase 1 (Plasmodium falciparum (isolate 3D7)) (UniProt P62344). Nature of the assay: PfCDPK1 kinase inhibitors, biochemical, TCAMS library (AID 1159585).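 Further: inhibitors leave more ATP so luminescence rises with inhibition.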 The following applies: recombinant PfCDPK1, Kinase-Glo ATP depletion luminescence.
Sequence of Calcium-dependent protein kinase 1 (Plasmodium falciparum (isolate 3D7)) (P62344 whole entry, looked up): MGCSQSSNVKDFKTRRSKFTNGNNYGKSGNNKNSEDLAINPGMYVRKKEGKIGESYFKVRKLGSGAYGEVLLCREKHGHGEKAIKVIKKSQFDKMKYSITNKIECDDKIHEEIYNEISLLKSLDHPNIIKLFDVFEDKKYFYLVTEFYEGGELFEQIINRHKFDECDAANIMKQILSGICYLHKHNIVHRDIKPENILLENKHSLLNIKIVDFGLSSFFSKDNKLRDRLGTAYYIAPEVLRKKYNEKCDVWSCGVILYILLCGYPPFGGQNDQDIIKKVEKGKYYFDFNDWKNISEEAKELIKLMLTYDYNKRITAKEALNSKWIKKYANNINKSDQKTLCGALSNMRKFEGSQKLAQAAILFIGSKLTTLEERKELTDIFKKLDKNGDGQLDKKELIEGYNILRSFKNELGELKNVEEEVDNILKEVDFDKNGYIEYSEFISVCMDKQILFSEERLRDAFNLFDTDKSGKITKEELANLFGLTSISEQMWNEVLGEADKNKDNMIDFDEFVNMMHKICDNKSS
As to `c1ccc(CN2CCC(Nc3ccc(-c4cn[nH]c4-c4ccccn4)nc3)CC2)cc1`, the outcome was inactive.

With `CN1CCN(c2cc3c(cc2Cl)CCN3C(=O)Cc2ccc(NC(=O)Nc3cccc4ccccc34)cc2)CC1`, the outcome was inactive.

With `O=C(CCC1CCCCC1=O)c1ccccc1` (stereo not drawn), the result was inactive.

On to `CCOc1c(C)cc(C(F)(F)F)cc1CNCCCNc1cc(=O)c2ccccc2[nH]1`, for which the result was inactive.

Regarding `CCc1cn2c3c(cc(C(=O)N[C@@H](Cc4ccccc4)[C@H](O)CNC4CCCC4)cc13)N(C)S(=O)(=O)CC2`, the outcome was inactive.

Consider `COc1ccc(NC(=O)[C@H](CC(C)C)Nc2cc(C)nc(NCCc3ccc(F)cc3)n2)cc1`, for which the outcome was inactive.

Consider `CN(C)CCN(C)Cc1ccc(-c2ccc(NC(=O)c3ccc(Cl)cc3)cc2)cc1`, for which the result was inactive.

On to `Cc1cc(-c2cc3nc4c(c(=O)n3[nH]2)CCCC4)c(C)o1`, for which the outcome was inactive.

On to `CC(C)NCC(=O)Nc1cccc(C(=O)Nc2cccc(C(F)(F)F)c2)c1`, for which the result was inactive.

With `Cn1c(NC(=O)C2CCC(CNC(=O)c3ccc(O)c(-c4ccc(Cl)c(Cl)c4)c3)CC2)nc2ccccc21` (stereo not drawn), the outcome was inactive.

Consider `O=C(Nc1ccc(OC2CCN(Cc3ccsc3)C2)c(Cl)c1)c1ccco1` (stereo not drawn), for which the outcome was inactive.

As to `O=c1[nH]c2c(c(O)c1[N+](=O)[O-])CCC2`, the result was inactive.

`COc1cc(OC)c2c(C)cc(NCCCn3ccnc3)nc2c1`: the result was inactive.

Regarding `CN1CCCN(Cc2cccc(-c3cccc(NC(=O)c4cccc(C#N)c4)c3)c2)CC1`, the result was inactive.

Take `O=C(NCCSCc1c(F)cccc1Cl)c1cnc2c(c1)nc(-c1cnc(-c3ccccc3)[nH]1)n2CCc1cnc[nH]1`: the result was inactive.

On to `O=C(Nc1ccc(Cl)cc1)Nc1ccc(-c2csc(-c3nc4ccccc4[nH]3)c2)cc1`, for which the result was inactive.

As to `CCOC(=O)C(C(C)=O)C(c1ccccc1)C(C(C)=O)C(=O)OCC` (stereo not drawn), the result was inactive.

On to `CN(C)CCCn1c(C(=O)OC(c2ccccc2)c2ccccc2)cc2cc(OCc3ccccc3)ccc21`, for which the outcome was inactive.

Regarding `Cc1noc(C)c1-c1cccc(CNCc2cccc(-c3cccc(-c4nc5ccc(F)cc5[nH]4)c3)c2)c1`, the outcome was inactive.

In the case of `CCOc1cc(C(=O)NCCc2ccc(Cl)c(Cl)c2)ccc1-c1nc2ccc(Cl)cc2[nH]1`, the result was inactive.

Take `c1cc(CNCCc2ccncc2)cc(-c2csc(-c3nc4ccccc4[nH]3)c2)c1`: the outcome was inactive.

As to `CN(C)c1ccc(-c2csc(C(=O)NCC3CCN(Cc4cccc(C(F)(F)F)c4)C3)c2)cc1` (stereo not drawn), the outcome was inactive.

As to `CC(C)c1ccc(CN2CCC(NC(=O)c3ccc(-c4cccc(F)c4)s3)CC2)cc1`, the outcome was inactive.

In the case of `O=C(Cn1c(SCc2cccc(F)c2F)cc(=O)c2ccccc21)N(CCc1cnc[nH]1)Cc1ccc(-c2ccc(C(F)(F)F)cc2)cc1`, the result was inactive.

On to `CCOC(=O)c1c(CCc2ccc(C(F)(F)F)cc2)nc2c(c1-c1ccc(C(=O)N[C@@H](C)c3ccncc3)cc1)C(=O)N1CCC[C@@H]21`, for which the outcome was inactive.

Consider `CCCCCn1c(Sc2ccc(C#N)c([N+](=O)[O-])c2)nnc1-c1ccc(OC)cc1`, for which the outcome was inactive.

Consider `c1cc(C2=N[C@H]3CCCC[C@@H]3N2)ccc1OCCCOc1ccc(C2=N[C@@H]3CCCC[C@H]3N2)cc1`, for which the outcome was inactive.

For `O=C(/C=C/c1ccc(Cl)cc1)NCCCCCN1CCN(C(=O)Nc2ccc(Cl)c(C(F)(F)F)c2)CC1`, the outcome was inactive.

Consider `COC(=O)c1cccc(NC(=O)NC2CCN(c3ccnc(Nc4ccc(OC)cc4)n3)C2)c1` (stereo not drawn), for which the result was inactive.

Take `O=C(NC1CCN(Cc2cccc(C(F)(F)F)c2)CC1)c1ccc(-c2cccc(Cl)c2)s1`: the outcome was inactive.

Turning to `CN(C)CCNCc1ccc(-c2cccc(-c3nc4ccccc4[nH]3)c2)cc1`, the result was inactive.

As to `Cc1cc(NN=Cc2ccccn2)c2cc(F)ccc2n1`, the result was inactive.

Regarding `O=C(/C=C/c1ccc(Cl)c(Cl)c1)NCCCCCN1CC[C@H](NC(=O)Nc2ccc(Oc3ccccc3)cc2)C1`, the result was inactive.

In the case of `CC1(C)CCC(C)(C)c2c1ccc(C1CCN(CCCCNC(=O)c3ccc(-c4ccc(Cl)cc4)cc3)CC1)c2O`, the outcome was inactive.

Consider `COc1ccc(CCNC(=O)c2cnc3c(c2)nc(-c2cnc(-c4ccccc4)[nH]2)n3CCc2cnc[nH]2)cc1`, for which the outcome was inactive.

`COc1cc(C)nc2ccc(NC(=O)c3cc(C(F)(F)F)cc(C(F)(F)F)c3)cc12`: the result was inactive.

Regarding `CCCc1cc(C)ccc1OCCCON1C(NC(=O)OCC)=NC(NC(=O)OCC)=NC1(C)C`, the result was inactive.

For the compound `O=C(c1ccc(F)c(F)c1)N1CCOC(CCN2CCC(c3ccccc3)CC2)(c2ccc(Cl)c(Cl)c2)C1` (stereo not drawn), the result was inactive.

On to `CC(=O)N(C)/N=C/[C@H](CCc1ccccc1)NC(=O)[C@H](CC(C)C)NC(=O)c1cccc(OCCN2CCOCC2)c1`, for which the outcome was inactive.
